In PubChem BioAssay (Tox21):
A number with no mark means an inactive call. Results filed as inconclusive are left out. Where a call stands in place of a potency, no number is given. The source made the active and inactive calls. Unless noted, calls come from the whole dose curve; as a rule, active = well fitted curve in the direction sought with a large enough effect in the repeat runs; inconclusive = weak or mixed curves; inactive = no such curve, though single readings can be large; an effect the other way counts as inactive or inconclusive.

Columns and labels:
[1] = qHTS assay to identify small molecule HDAC inhibitors (AID 1259364); details: HCT-116 HDAC-Glo I/II luminescence, 2 h; series mostly up to 92.4 µM;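 note: wild-type HCT-116 cells with endogenous class I/II HDAC activity; top concentration of the series differs between compounds; nearly all actives have a fitted effect of over 45% in size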
Summary of the method: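 Quantitative high-throughput format: overnight-seeded HCT-116 cells got compounds for 2 hr at 37C; HDAC-Glo I/II reagent added, 30 min RT, luminescence measured.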

[2] = qHTS assay to identify small molecule HDAC inhibitors - cell viability counter screen (AID 1259365); details: HCT-116 viability, CellTiter-Glo ATP luminescence, 2 h; series mostly up to 92.4 µM; note: nearly all actives have a fitted effect of over 50% in size
Summary of the method: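 HCT-116 wild-type, overnight attachment; 2hr drug exposure, 37C; CellTiter-Glo luminescent ATP readout after 30min RT.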

[3] = qHTS assay to identify small molecule antagonists of the sonic hedgehog signaling (Shh) pathway (AID 1259369; calls by dose curve; note: nearly all actives have a fitted effect of over 45% in size; note: potency is the fitted concentration of half-maximal effect); details: NIH/3T3 Gli1-Luc reporter, Shh antagonist, luminescence 24 h; series mostly up to 92.4 µM
Summary of the method: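 Stable Gli1-Luc reporter NIH/3T3 clone; quantitative HTS in stimulated mode with conditioned medium. Luminescence measured after 24hr compound treatment at 37 C.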

[4] = target: Estrogen receptor beta (Homo sapiens) (UniProt Q92731); assay: qHTS assay to identify small molecule agonists of the estrogen receptor beta (ER-beta) signaling pathway (AID 1259377; active = well fitted activation curve with a large enough effect in the signal ratio in the repeat runs, not every such curve was filed as active; the % refers to the signal ratio); details: ER-beta-UAS-bla HEK293T, beta-lactamase FRET ratio, 16 h; series mostly up to 92.4 µM
Estrogen receptor beta (Homo sapiens), sequence (Q92731 whole entry, looked up): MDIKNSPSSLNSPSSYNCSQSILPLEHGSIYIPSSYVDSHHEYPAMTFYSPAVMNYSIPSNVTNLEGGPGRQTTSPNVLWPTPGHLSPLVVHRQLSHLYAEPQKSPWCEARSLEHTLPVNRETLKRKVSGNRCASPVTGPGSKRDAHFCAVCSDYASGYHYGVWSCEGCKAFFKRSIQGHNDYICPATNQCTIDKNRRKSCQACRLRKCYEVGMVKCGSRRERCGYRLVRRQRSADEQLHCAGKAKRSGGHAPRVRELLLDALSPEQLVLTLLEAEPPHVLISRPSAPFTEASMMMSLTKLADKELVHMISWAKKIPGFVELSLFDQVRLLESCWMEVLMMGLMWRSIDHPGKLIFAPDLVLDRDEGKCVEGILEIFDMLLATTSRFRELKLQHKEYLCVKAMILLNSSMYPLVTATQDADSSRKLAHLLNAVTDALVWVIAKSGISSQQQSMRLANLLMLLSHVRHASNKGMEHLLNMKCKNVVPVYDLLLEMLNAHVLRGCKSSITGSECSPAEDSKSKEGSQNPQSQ
Summary of the method: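 qHTS in ER-beta-UAS-bla HEK293T cells: 6 hr settling, then 16 hr compound at 37C, then LiveBLAzer substrate 2 h at RT before fluorescence reading.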

[5] = qHTS assay to identify small molecule agonists of the androgen receptor (AR) signaling pathway in the presence of an antagonist - cell viability counter screen (AID 1259379); details: MDA-kb2 viability, CellTiter-Fluor, 16 h; series mostly up to 92.4 µM; note: nearly all actives have a fitted effect of over 25% in size; note: potency is the fitted concentration of half-maximal effect;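 for activity change, negative = cytotoxicity: MDA-kb2 human breast cancer cells carrying an MMTV luciferase reporter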
Summary of the method: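 Nilutamide-containing (3.0uM final) MDA-kb2 cultures, 3,000 cells/well, were treated with compounds across 15 concentrations. After 16 hr at 37C with no CO2, cell viability was determined by CellTiter-Fluor fluorescence in the luciferase assay wells.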

[6] = qHTS assay to identify small molecule agonists of the sonic hedgehog signaling (Shh) pathway - cell viability counter screen (AID 1259366); details: NIH/3T3 Gli1-Luc viability, CellTiter-Fluor, 24 h; series mostly up to 92.4 µM; note: nearly all actives have a fitted effect of over 50% in size; note: potency is the fitted concentration of half-maximal effect
Summary of the method: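 Compounds in DMSO were pin-transferred onto 3T3 Gli1-Luc cells that had settled 4hr; plates then stood 24hr at 37C and 5% CO2. One hour before the end, CellTiter-Fluor was added and fluorescence recorded.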

[7] = qHTS assay to identify small molecule antagonists of the sonic hedgehog signaling (Shh) pathway - cell viability counter screen (AID 1259367); details: NIH/3T3 Gli1-Luc viability, CellTiter-Fluor, 24 h; series mostly up to 92.4 µM; note: nearly all actives have a fitted effect of over 55% in size; note: potency is the fitted concentration of half-maximal effect
Summary of the method: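 Tox21 library chemicals were tested on a Gli1-Luc NIH/3T3 clone (2,000 cells/well) stimulated by conditioned medium; viability was quantified as fluorescence from CellTiter-Fluor reagent added at 23 hr.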

[8] = qHTS assay to identify small molecule agonists of the sonic hedgehog signaling (Shh) pathway (AID 1259368; calls by dose curve;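 note: NIH/3T3-derived 3T3Gli1-Luc cells carrying a stable Gli1-driven firefly luciferase reporter; nearly all actives have a fitted effect of over 15% in size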); details: NIH/3T3 Gli1-Luc reporter, luciferase, 24 h; series mostly up to 92.4 µM
Summary of the method: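 Quantitative high-throughput format using a Gli1-driven firefly luciferase reporter line derived from NIH/3T3 cells. After a 24 hr compound treatment at 37 C and 5% CO2, luminescence reported Gli1 response element activity.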

[9] = target: Estrogen receptor beta (Homo sapiens) (UniProt Q92731); assay: qHTS assay to identify small molecule antagonists of the estrogen receptor beta (ER-beta) signaling pathway (AID 1259378; active = well fitted inhibition curve with a large enough effect in the signal ratio in the repeat runs, not every such curve was filed as active; the % refers to the signal ratio; note: potency is the fitted concentration of half-maximal effect); details: ER-beta-UAS-bla HEK293T, beta-lactamase FRET ratio, 16 h; series mostly up to 92.4 µM
Summary of the method: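 ER-beta-UAS-bla HEK293T cells in 2% charcoal-stripped FBS medium treated with compound plus 1nM final 17-beta-estradiol for 16 hr at 37C. Beta-lactamase reporter read by FRET substrate fluorescence after 2 hours at room temperature.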

O=C1OC(=O)c2cc(-c3ccc4c(c3)C(=O)OC4=O)ccc21
Potency [1]: inactive
Potency [2]: inactive
Potency [3]: 17.2 µM (active)
outcome [4]: inactive
Potency [5]: inactive

Cc1cccc2c1ccc1ccccc12
Potency [1]: inactive
Potency [6]: inactive
Potency [7]: inactive
Potency [8]: inactive
Potency [3]: inactive
Potency [9]: inactive
Potency [5]: inactive

CCCCCc1ccc(O)cc1
Potency [1]: inactive
Potency [2]: inactive
Potency [8]: inactive
Potency [5]: inactive

O=C1CCCCCCCCCCCCCC1
Potency [1]: inactive
Potency [6]: inactive
Potency [7]: inactive
Potency [8]: inactive
Potency [3]: inactive
outcome [4]: inactive
Potency [9]: inactive
Potency [5]: inactive

CCOC(=O)[C@H](O)[C@@H](O)C(=O)OCC
Potency [1]: inactive
Potency [6]: inactive
Potency [7]: inactive
Potency [3]: inactive
Potency [5]: inactive

CCSCC
Potency [2]: inactive
Potency [7]: 57.6 µM (active)
Potency [8]: inactive
Potency [3]: 18.2 µM (active)
outcome [4]: inactive
Potency [5]: inactive

CCCCCCCCOC(=O)c1cc(O)c(O)c(O)c1
Potency [2]: inactive
Potency [6]: 24.3 µM (active)
Potency [3]: 2.17 µM (active)
outcome [4]: inactive
Potency [9]: 15.4 µM (active)
Potency [5]: 17.2 µM (active)

CC1=C(/C=C/C(C)=C/C=C/C(C)=C\C(=O)O)C(C)(C)CCC1
Potency [2]: inactive
Potency [6]: inactive
Potency [7]: inactive

c1ccc(-c2nc3ccccc3[nH]2)cc1
Potency [2]: inactive
Potency [6]: inactive
Potency [7]: inactive
Potency [8]: inactive
outcome [4]: inactive
Potency [5]: inactive

Clc1cccc(Cl)n1
Potency [2]: inactive
Potency [6]: inactive
Potency [7]: inactive
Potency [8]: inactive
Potency [3]: inactive
Potency [5]: inactive

CC(=O)[C@]1(O)Cc2c(O)c3c(c(O)c2[C@@H](O[C@H]2C[C@H](N)[C@H](O)[C@H](C)O2)C1)C(=O)c1ccccc1C3=O
Potency [2]: inactive
Potency [6]: 0.944 µM (active)
Potency [7]: 1.19 µM (active)
Potency [3]: 0.0133 µM (active)
Potency [5]: 9.44 µM (active)

O=C1Cc2ccccc2C1
Potency [3]: inactive

CCCCCCCCSCc1cc(C)c(O)c(CSCCCCCCCC)c1
Potency [2]: inactive
Potency [6]: inactive
Potency [8]: inactive
Potency [5]: inactive

O=C(O)CN(CCCN(CC(=O)O)CC(=O)O)CC(=O)O
activity change, negative = cytotoxicity [2]: -1.94% [at 19 µM]
viability change, negative = cytotoxic [6]: -10.7% [at 19 µM]
viability change, negative = cytotoxic [7]: -4.5% [at 19 µM]
activity change [8]: -1.26% [at 18.9 µM, active compounds read high]
activation [4]: -3.28% [at 19 µM]
Potency [9]: 2.31 µM (active)
activity change, negative = cytotoxicity [5]: -2.17% [at 19 µM]

O=C1OC2(c3ccccc31)c1ccc(O)c(Br)c1Oc1c2ccc(O)c1Br
Potency [1]: inactive
Potency [3]: inactive
Potency [5]: 61.1 µM (active)

C1CCSC1
Potency [2]: inactive
Potency [6]: inactive
Potency [7]: inactive
Potency [8]: inactive
Potency [3]: inactive
Potency [5]: inactive

C=C(C)C1CCC(C)CC1O (stereo not drawn)
Potency [6]: inactive
Potency [7]: inactive
Potency [8]: inactive
Potency [3]: inactive
Potency [5]: inactive

Oc1cccc2c(O)cccc12
Potency [2]: inactive
Potency [7]: 30.6 µM (active)
Potency [8]: inactive
Potency [3]: 10.9 µM (active)
Potency [5]: inactive

O=C1c2ccccc2C(=O)c2c(Cl)cccc21
Potency [2]: inactive
Potency [6]: inactive
Potency [7]: inactive
Potency [8]: inactive
Potency [3]: inactive
Potency [5]: inactive

[Cl][Eu]([Cl])[Cl]
Potency [2]: inactive
Potency [3]: 7.7 µM (active)
Potency [5]: inactive

[Cl][Dy]([Cl])[Cl]
Potency [2]: inactive
Potency [7]: inactive
Potency [3]: 8.63 µM (active)
Potency [5]: inactive

Cc1ccc(N=Nc2c(O)ccc3ccccc23)c(C)c1
Potency [8]: inactive
Potency [3]: inactive
Potency [5]: 13.3 µM (active)

O=C(Cl)c1ccc(Cl)cc1Cl
Potency [2]: inactive
Potency [7]: inactive
Potency [8]: inactive
Potency [3]: inactive
outcome [4]: inactive
Potency [5]: inactive

Oc1ccc2c(c1)CCC2
Potency [2]: inactive
Potency [6]: inactive
Potency [7]: inactive
Potency [8]: inactive
Potency [5]: inactive

CCN(CCC#N)c1ccc(N=Nc2ccc([N+](=O)[O-])cc2)cc1
Potency [6]: inactive
Potency [7]: inactive
Potency [8]: inactive
Potency [3]: inactive
outcome [4]: inactive
Potency [5]: inactive

CC(=O)CC(N)=O
Potency [2]: inactive
Potency [6]: inactive
Potency [7]: inactive
Potency [8]: inactive
Potency [3]: inactive
Potency [5]: inactive

CCc1c(C)cc(N)c(CC)c1N
Potency [6]: inactive
Potency [7]: inactive
Potency [8]: inactive
Potency [3]: inactive
outcome [4]: inactive
Potency [5]: inactive

Cc1cc(C)c(O)c(C(C)(C)C)c1
Potency [2]: inactive
Potency [6]: inactive
Potency [7]: inactive
Potency [8]: inactive
Potency [3]: inactive
outcome [4]: inactive
Potency [9]: inactive
Potency [5]: inactive

CC(C)c1ccc2sc3ccccc3c(=O)c2c1
Potency [6]: inactive
Potency [7]: inactive
Potency [3]: inactive
outcome [4]: inactive
Potency [9]: inactive
Potency [5]: inactive

Cc1ccc2sc3cccc(C)c3c2c1
Potency [2]: inactive
Potency [6]: inactive
Potency [7]: inactive
Potency [8]: inactive
Potency [3]: inactive
outcome [4]: inactive
Potency [9]: inactive
Potency [5]: inactive

c1ccc(C[P+](c2ccccc2)(c2ccccc2)c2ccccc2)cc1
Potency [2]: inactive
Potency [8]: inactive
Potency [3]: 5.45 µM (active)
Potency [5]: 2.73 µM (active)

CCCCNc1ccc(NCCCC)c2c1C(=O)c1ccccc1C2=O
viability change, negative = cytotoxic [6]: -17.5% [at 19 µM]
viability change, negative = cytotoxic [7]: -12.9% [at 19 µM]
activity change [8]: -0.26% [at 18.9 µM, active compounds read high]
activity change, negative = inhibition [3]: -20.1% [at 19 µM]
activation [4]: -2.22% [at 19 µM]
activity, negative = inhibition [9]: 17.4% [at 19 µM]

O=C(CCCCCCCCc1cccnc1)N1CCC(C=C(c2ccccc2)c2ccccc2)CC1
Potency [2]: inactive
Potency [7]: inactive
Potency [8]: inactive
Potency [3]: 17.2 µM (active)
outcome [4]: inactive
Potency [5]: 61.1 µM (active)

COc1cc2ncnc(Nc3cccc(Cl)c3)c2cc1OC
viability change, negative = cytotoxic [7]: -19.1% [at 19 µM]
activation [4]: -5.03% [at 19 µM]
activity, negative = inhibition [9]: -15.9% [at 19 µM]
